Experimental data reported in article PMC11006913.
Residue numbers refer to the chain shown, from its start.

What was measured:
Experiment in all cases: PBM; 200 nM protein, PBS
Settings in all cases: dsDNA, one strand shown
HOXA4 [1] = target: HOXA4 (Homo sapiens, UniProt Q00056 201-287, W262R)
HOXA4 [2] = target: HOXA4 (Homo sapiens, UniProt Q00056 201-287, R217L)
HOXD13 [3] = target: HOXD13 (Homo sapiens, UniProt P35453 263-343, T313R)
HOXD13 [4] = target: HOXD13 (Homo sapiens, UniProt P35453 263-343)
Sequence of HOXD13 (Homo sapiens, UniProt P35453 263-343) (P35453 263-343): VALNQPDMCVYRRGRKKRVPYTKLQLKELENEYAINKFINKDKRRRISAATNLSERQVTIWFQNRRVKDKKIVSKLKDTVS

HOXA4 [5] = target: HOXA4 (Homo sapiens, UniProt Q00056 201-287)
Sequence of HOXA4 (Homo sapiens, UniProt Q00056 201-287) (Q00056 201-287): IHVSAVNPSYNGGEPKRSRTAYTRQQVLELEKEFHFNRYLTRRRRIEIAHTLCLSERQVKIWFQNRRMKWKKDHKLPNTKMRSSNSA

HOXD13 [6] = target: HOXD13 (Homo sapiens, UniProt P35453 263-343, T313A)
Sequence of HOXD13 (Homo sapiens, UniProt P35453 263-343, T313A) (P35453 263-343 T313A): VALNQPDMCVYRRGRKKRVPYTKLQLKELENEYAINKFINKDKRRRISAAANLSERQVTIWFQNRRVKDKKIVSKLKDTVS

HOXA4 [7] = target: HOXA4 (Homo sapiens, UniProt Q00056 201-287, W262F)
Sequence of HOXA4 (Homo sapiens, UniProt Q00056 201-287, W262F) (Q00056 201-287 W262F): as the sequence (Q00056 201-287) above, with W62F counted along it

HOXB6 [8] = target: HOXB6 (Homo sapiens, UniProt P17509 132-218, K202E)
Sequence of HOXB6 (Homo sapiens, UniProt P17509 132-218, K202E) (P17509 132-218 K202E): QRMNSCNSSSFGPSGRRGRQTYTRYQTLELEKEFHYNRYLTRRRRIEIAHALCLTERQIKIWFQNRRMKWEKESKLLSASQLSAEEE

HOXB6 [9] = target: HOXB6 (Homo sapiens, UniProt P17509 132-218)
Sequence of HOXB6 (Homo sapiens, UniProt P17509 132-218) (P17509 132-218): as the sequence (P17509 132-218 K202E) above, with E71K counted along it

PROP1 [10] = target: PROP1 (Homo sapiens, UniProt O75360 56-141)
Sequence of PROP1 (Homo sapiens, UniProt O75360 56-141) (O75360 56-141): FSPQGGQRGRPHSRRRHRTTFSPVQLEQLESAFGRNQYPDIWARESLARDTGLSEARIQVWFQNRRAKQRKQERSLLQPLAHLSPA

PROP1 [11] = target: PROP1 (Homo sapiens, UniProt O75360 56-141, R99H)
Sequence of PROP1 (Homo sapiens, UniProt O75360 56-141, R99H) (O75360 56-141 R99H): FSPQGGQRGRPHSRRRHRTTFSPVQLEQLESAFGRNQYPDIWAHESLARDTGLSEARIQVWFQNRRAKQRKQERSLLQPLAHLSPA

PROP1 [12] = target: PROP1 (Homo sapiens, UniProt O75360 56-141, F88S)
Sequence of PROP1 (Homo sapiens, UniProt O75360 56-141, F88S) (O75360 56-141 F88S): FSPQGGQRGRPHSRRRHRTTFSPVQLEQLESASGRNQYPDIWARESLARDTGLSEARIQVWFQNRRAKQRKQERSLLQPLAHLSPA

HOXA2 [13] = target: HOXA2 (Homo sapiens, UniProt O43364 129-215, R185T)
Sequence of HOXA2 (Homo sapiens, UniProt O43364 129-215, R185T) (O43364 129-215 R185T): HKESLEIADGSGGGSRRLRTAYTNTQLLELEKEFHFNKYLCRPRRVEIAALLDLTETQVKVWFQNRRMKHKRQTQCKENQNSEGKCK

ALX3 [14] = target: ALX3 (Homo sapiens, UniProt O95076 139-225, N203Q)
Sequence of ALX3 (Homo sapiens, UniProt O95076 139-225, N203Q) (O95076 139-225 N203Q): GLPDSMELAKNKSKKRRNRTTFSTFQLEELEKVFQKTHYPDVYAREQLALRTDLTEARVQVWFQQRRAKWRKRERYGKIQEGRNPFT

HOXA2 [15] = target: HOXA2 (Homo sapiens, UniProt O43364 129-215, R185K)
Sequence of HOXA2 (Homo sapiens, UniProt O43364 129-215, R185K) (O43364 129-215 R185K): as the sequence (O43364 129-215 R185T) above, with T57K counted along it

ALX3 [16] = target: ALX3 (Homo sapiens, UniProt O95076 139-225)
Sequence of ALX3 (Homo sapiens, UniProt O95076 139-225) (O95076 139-225): as the sequence (O95076 139-225 N203Q) above, with Q65N counted along it

ALX3 [17] = target: ALX3 (Homo sapiens, UniProt O95076 139-225, L168Q)
Sequence of ALX3 (Homo sapiens, UniProt O95076 139-225, L168Q) (O95076 139-225 L168Q): as the sequence (O95076 139-225 N203Q) above, with L30Q, Q65N counted along it

ALX3 [18] = target: ALX3 (Homo sapiens, UniProt O95076 139-225, L168V)
Sequence of ALX3 (Homo sapiens, UniProt O95076 139-225, L168V) (O95076 139-225 L168V): as the sequence (O95076 139-225 N203Q) above, with L30V, Q65N counted along it

HOXA2 [19] = target: HOXA2 (Homo sapiens, UniProt O43364 129-215, Y150S)
Sequence of HOXA2 (Homo sapiens, UniProt O43364 129-215, Y150S) (O43364 129-215 Y150S): as the sequence (O43364 129-215 R185T) above, with Y22S, T57R counted along it

ALX3 [20] = target: ALX3 (Homo sapiens, UniProt O95076 139-225, N203S)
Sequence of ALX3 (Homo sapiens, UniProt O95076 139-225, N203S) (O95076 139-225 N203S): as the sequence (O95076 139-225 N203Q) above, with Q65S counted along it

HOXA2 [21] = target: HOXA2 (Homo sapiens, UniProt O43364 129-215)
Sequence of HOXA2 (Homo sapiens, UniProt O43364 129-215) (O43364 129-215): as the sequence (O43364 129-215 R185T) above, with T57R counted along it

NKX2-6 [22] = target: T1, NKX2-6 (Homo sapiens, UniProt A6NCS4 118-204)
T1 sequence: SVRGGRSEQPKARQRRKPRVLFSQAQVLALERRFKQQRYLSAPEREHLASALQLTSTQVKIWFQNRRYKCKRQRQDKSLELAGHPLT

NKX2-6 [23] = target: T2, NKX2-6 (Homo sapiens, UniProt A6NCS4 118-204, F151L)
T2 sequence: T1 sequence with F34L

NKX2-6 [24] = target: T3, NKX2-6 (Homo sapiens, UniProt A6NCS4 118-204, R150C)
T3 sequence: T1 sequence with R33C

ALX1 [25] = target: ALX1 (Homo sapiens, UniProt Q15699 118-204, L144V)
Sequence of ALX1 (Homo sapiens, UniProt Q15699 118-204, L144V) (Q15699 118-204 L144V): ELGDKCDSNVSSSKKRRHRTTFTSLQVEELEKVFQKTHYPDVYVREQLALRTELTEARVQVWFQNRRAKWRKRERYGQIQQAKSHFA

ALX1 [26] = target: ALX1 (Homo sapiens, UniProt Q15699 118-204, L144R)
Sequence of ALX1 (Homo sapiens, UniProt Q15699 118-204, L144R) (Q15699 118-204 L144R): as the sequence (Q15699 118-204 L144V) above, with V27R counted along it

ALX1 [27] = target: ALX1 (Homo sapiens, UniProt Q15699 118-204)
Sequence of ALX1 (Homo sapiens, UniProt Q15699 118-204) (Q15699 118-204): as the sequence (Q15699 118-204 L144V) above, with V27L counted along it

VAX1 [28] = target: VAX1 (Homo sapiens, UniProt Q5SQQ9 86-172)
Sequence of VAX1 (Homo sapiens, UniProt Q5SQQ9 86-172) (Q5SQQ9 86-172): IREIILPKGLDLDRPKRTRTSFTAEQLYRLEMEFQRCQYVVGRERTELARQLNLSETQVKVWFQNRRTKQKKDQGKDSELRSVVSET

VAX1 [29] = target: VAX1 (Homo sapiens, UniProt Q5SQQ9 86-172, T142I)
Sequence of VAX1 (Homo sapiens, UniProt Q5SQQ9 86-172, T142I) (Q5SQQ9 86-172 T142I): as the sequence (Q5SQQ9 86-172) above, with T57I counted along it

VAX1 [30] = target: VAX1 (Homo sapiens, UniProt Q5SQQ9 86-172, K157R)
Sequence of VAX1 (Homo sapiens, UniProt Q5SQQ9 86-172, K157R) (Q5SQQ9 86-172 K157R): as the sequence (Q5SQQ9 86-172) above, with K72R counted along it

Sequence of HOXA4 (Homo sapiens, UniProt Q00056 201-287, W262R) (Q00056 201-287 W262R): as the sequence (Q00056 201-287) above, with W62R counted along it
Sequence of HOXA4 (Homo sapiens, UniProt Q00056 201-287, R217L) (Q00056 201-287 R217L): as the sequence (Q00056 201-287) above, with R17L counted along it
Sequence of HOXD13 (Homo sapiens, UniProt P35453 263-343, T313R) (P35453 263-343 T313R): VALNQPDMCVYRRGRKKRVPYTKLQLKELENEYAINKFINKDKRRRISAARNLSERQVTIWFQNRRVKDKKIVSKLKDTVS

## AGAAGGGG
HOXA4 [1]
  binding signal: 9.84 upbm affinity estimate (log intensity, higher = more binding, comparable within an allelic series)
HOXA4 [2]
  binding signal: 9.53 upbm affinity estimate (log intensity, higher = more binding, comparable within an allelic series)
HOXD13 [3]
  binding signal: 9.5 upbm affinity estimate (log intensity, higher = more binding, comparable within an allelic series)
HOXD13 [4]
  binding signal: 9.51 upbm affinity estimate (log intensity, higher = more binding, comparable within an allelic series)
HOXA4 [5]
  binding signal: 9.57 upbm affinity estimate (log intensity, higher = more binding, comparable within an allelic series)
HOXD13 [6]
  binding signal: 9.57 upbm affinity estimate (log intensity, higher = more binding, comparable within an allelic series)
HOXA4 [7]
  binding signal: 9.68 upbm affinity estimate (log intensity, higher = more binding, comparable within an allelic series)

## GCCCCCAC
HOXA4 [1]
  binding signal: 9.79 upbm affinity estimate (log intensity, higher = more binding, comparable within an allelic series)
HOXB6 [8]
  binding signal: 9.03 upbm affinity estimate (log intensity, higher = more binding, comparable within an allelic series)
HOXA4 [2]
  binding signal: 9.73 upbm affinity estimate (log intensity, higher = more binding, comparable within an allelic series)
HOXA4 [5]
  binding signal: 9.63 upbm affinity estimate (log intensity, higher = more binding, comparable within an allelic series)
HOXA4 [7]
  binding signal: 9.84 upbm affinity estimate (log intensity, higher = more binding, comparable within an allelic series)
HOXB6 [9]
  binding signal: 8.92 upbm affinity estimate (log intensity, higher = more binding, comparable within an allelic series)

## CATCCCCC
HOXA4 [1]
  binding signal: 9.63 upbm affinity estimate (log intensity, higher = more binding, comparable within an allelic series)
HOXA4 [2]
  binding signal: 9.8 upbm affinity estimate (log intensity, higher = more binding, comparable within an allelic series)
HOXA4 [5]
  binding signal: 9.66 upbm affinity estimate (log intensity, higher = more binding, comparable within an allelic series)
PROP1 [10]
  binding signal: 6.77 upbm affinity estimate (log intensity, higher = more binding, comparable within an allelic series)
PROP1 [11]
  binding signal: 6.66 upbm affinity estimate (log intensity, higher = more binding, comparable within an allelic series)
PROP1 [12]
  binding signal: 6.11 upbm affinity estimate (log intensity, higher = more binding, comparable within an allelic series)
HOXA4 [7]
  binding signal: 9.58 upbm affinity estimate (log intensity, higher = more binding, comparable within an allelic series)

## ATCCCCCC
HOXA4 [1]
  binding signal: 9.64 upbm affinity estimate (log intensity, higher = more binding, comparable within an allelic series)
HOXA2 [13]
  binding signal: 7.17 upbm affinity estimate (log intensity, higher = more binding, comparable within an allelic series)
HOXA4 [2]
  binding signal: 9.49 upbm affinity estimate (log intensity, higher = more binding, comparable within an allelic series)
ALX3 [14]
  binding signal: 7.65 upbm affinity estimate (log intensity, higher = more binding, comparable within an allelic series)
HOXA2 [15]
  binding signal: 10.1 upbm affinity estimate (log intensity, higher = more binding, comparable within an allelic series)
HOXA4 [5]
  binding signal: 9.5 upbm affinity estimate (log intensity, higher = more binding, comparable within an allelic series)
ALX3 [16]
  binding signal: 7.91 upbm affinity estimate (log intensity, higher = more binding, comparable within an allelic series)
ALX3 [17]
  binding signal: 7.61 upbm affinity estimate (log intensity, higher = more binding, comparable within an allelic series)
ALX3 [18]
  binding signal: 7.58 upbm affinity estimate (log intensity, higher = more binding, comparable within an allelic series)
HOXA2 [19]
  binding signal: 10.4 upbm affinity estimate (log intensity, higher = more binding, comparable within an allelic series)
HOXA4 [7]
  binding signal: 9.46 upbm affinity estimate (log intensity, higher = more binding, comparable within an allelic series)
ALX3 [20]
  binding signal: 7.67 upbm affinity estimate (log intensity, higher = more binding, comparable within an allelic series)
HOXA2 [21]
  binding signal: 7.3 upbm affinity estimate (log intensity, higher = more binding, comparable within an allelic series)

## ACCCCCCG
HOXA4 [1]
  binding signal: 9.65 upbm affinity estimate (log intensity, higher = more binding, comparable within an allelic series)
HOXA4 [2]
  binding signal: 9.8 upbm affinity estimate (log intensity, higher = more binding, comparable within an allelic series)
ALX3 [14]
  binding signal: 7.72 upbm affinity estimate (log intensity, higher = more binding, comparable within an allelic series)
NKX2-6 [22]
  binding signal: 9.16 upbm affinity estimate (log intensity, higher = more binding, comparable within an allelic series)
HOXA4 [5]
  binding signal: 9.93 upbm affinity estimate (log intensity, higher = more binding, comparable within an allelic series)
ALX3 [16]
  binding signal: 7.75 upbm affinity estimate (log intensity, higher = more binding, comparable within an allelic series)
ALX3 [17]
  binding signal: 7.65 upbm affinity estimate (log intensity, higher = more binding, comparable within an allelic series)
NKX2-6 [23]
  binding signal: 9.07 upbm affinity estimate (log intensity, higher = more binding, comparable within an allelic series)
ALX3 [18]
  binding signal: 7.57 upbm affinity estimate (log intensity, higher = more binding, comparable within an allelic series)
HOXA4 [7]
  binding signal: 9.7 upbm affinity estimate (log intensity, higher = more binding, comparable within an allelic series)
ALX3 [20]
  binding signal: 7.73 upbm affinity estimate (log intensity, higher = more binding, comparable within an allelic series)

## CCGGCACG
HOXA4 [1]
  binding signal: 9.89 upbm affinity estimate (log intensity, higher = more binding, comparable within an allelic series)
HOXA4 [2]
  binding signal: 9.91 upbm affinity estimate (log intensity, higher = more binding, comparable within an allelic series)
HOXA4 [5]
  binding signal: 9.85 upbm affinity estimate (log intensity, higher = more binding, comparable within an allelic series)
HOXA4 [7]
  binding signal: 9.93 upbm affinity estimate (log intensity, higher = more binding, comparable within an allelic series)

## CACTGGCC
HOXA4 [1]
  binding signal: 9.86 upbm affinity estimate (log intensity, higher = more binding, comparable within an allelic series)
HOXA2 [13]
  binding signal: 7.06 upbm affinity estimate (log intensity, higher = more binding, comparable within an allelic series)
HOXA4 [2]
  binding signal: 9.9 upbm affinity estimate (log intensity, higher = more binding, comparable within an allelic series)
HOXA2 [15]
  binding signal: 10.5 upbm affinity estimate (log intensity, higher = more binding, comparable within an allelic series)
HOXA4 [5]
  binding signal: 9.86 upbm affinity estimate (log intensity, higher = more binding, comparable within an allelic series)
HOXA2 [19]
  binding signal: 10.5 upbm affinity estimate (log intensity, higher = more binding, comparable within an allelic series)
HOXA4 [7]
  binding signal: 9.96 upbm affinity estimate (log intensity, higher = more binding, comparable within an allelic series)
HOXA2 [21]
  binding signal: 7.16 upbm affinity estimate (log intensity, higher = more binding, comparable within an allelic series)

## AGGGACGG
HOXA4 [1]
  binding signal: 9.81 upbm affinity estimate (log intensity, higher = more binding, comparable within an allelic series)
HOXA4 [2]
  binding signal: 9.83 upbm affinity estimate (log intensity, higher = more binding, comparable within an allelic series)
NKX2-6 [24]
  binding signal: 9.6 upbm affinity estimate (log intensity, higher = more binding, comparable within an allelic series)
HOXA4 [5]
  binding signal: 9.78 upbm affinity estimate (log intensity, higher = more binding, comparable within an allelic series)
HOXA4 [7]
  binding signal: 9.93 upbm affinity estimate (log intensity, higher = more binding, comparable within an allelic series)

## GACTCCGC
HOXA4 [1]
  binding signal: 9.83 upbm affinity estimate (log intensity, higher = more binding, comparable within an allelic series)
HOXA4 [2]
  binding signal: 9.81 upbm affinity estimate (log intensity, higher = more binding, comparable within an allelic series)
ALX1 [25]
  binding signal: 6.29 upbm affinity estimate (log intensity, higher = more binding, comparable within an allelic series)
ALX1 [26]
  binding signal: 6.35 upbm affinity estimate (log intensity, higher = more binding, comparable within an allelic series)
HOXA4 [5]
  binding signal: 9.59 upbm affinity estimate (log intensity, higher = more binding, comparable within an allelic series)
ALX1 [27]
  binding signal: 6.25 upbm affinity estimate (log intensity, higher = more binding, comparable within an allelic series)
HOXA4 [7]
  binding signal: 9.87 upbm affinity estimate (log intensity, higher = more binding, comparable within an allelic series)

## CCGGCTCC
HOXA4 [1]
  binding signal: 9.74 upbm affinity estimate (log intensity, higher = more binding, comparable within an allelic series)
HOXA4 [2]
  binding signal: 9.52 upbm affinity estimate (log intensity, higher = more binding, comparable within an allelic series)
ALX3 [14]
  binding signal: 7.7 upbm affinity estimate (log intensity, higher = more binding, comparable within an allelic series)
HOXA4 [5]
  binding signal: 9.48 upbm affinity estimate (log intensity, higher = more binding, comparable within an allelic series)
ALX3 [16]
  binding signal: 7.5 upbm affinity estimate (log intensity, higher = more binding, comparable within an allelic series)
ALX3 [17]
  binding signal: 7.65 upbm affinity estimate (log intensity, higher = more binding, comparable within an allelic series)
ALX3 [18]
  binding signal: 7.64 upbm affinity estimate (log intensity, higher = more binding, comparable within an allelic series)
HOXA4 [7]
  binding signal: 9.75 upbm affinity estimate (log intensity, higher = more binding, comparable within an allelic series)
ALX3 [20]
  binding signal: 7.7 upbm affinity estimate (log intensity, higher = more binding, comparable within an allelic series)

## TAATGAGA
HOXA4 [1]
  binding signal: 10.5 upbm affinity estimate (log intensity, higher = more binding, comparable within an allelic series)
HOXA2 [13]
  binding signal: 12.9 upbm affinity estimate (log intensity, higher = more binding, comparable within an allelic series)
HOXA4 [2]
  binding signal: 11.8 upbm affinity estimate (log intensity, higher = more binding, comparable within an allelic series)
HOXA2 [15]
  binding signal: 13.3 upbm affinity estimate (log intensity, higher = more binding, comparable within an allelic series)
HOXA4 [5]
  binding signal: 13.6 upbm affinity estimate (log intensity, higher = more binding, comparable within an allelic series)
VAX1 [28]
  binding signal: 13.2 upbm affinity estimate (log intensity, higher = more binding, comparable within an allelic series)
VAX1 [29]
  binding signal: 12.7 upbm affinity estimate (log intensity, higher = more binding, comparable within an allelic series)
HOXA2 [19]
  binding signal: 10.8 upbm affinity estimate (log intensity, higher = more binding, comparable within an allelic series)
HOXA4 [7]
  binding signal: 11.5 upbm affinity estimate (log intensity, higher = more binding, comparable within an allelic series)
HOXA2 [21]
  binding signal: 12.5 upbm affinity estimate (log intensity, higher = more binding, comparable within an allelic series)
VAX1 [30]
  binding signal: 12.8 upbm affinity estimate (log intensity, higher = more binding, comparable within an allelic series)

## ATCATAAG
HOXA4 [1]
  binding signal: 10.4 upbm affinity estimate (log intensity, higher = more binding, comparable within an allelic series)
HOXB6 [8]
  binding signal: 9.66 upbm affinity estimate (log intensity, higher = more binding, comparable within an allelic series)
HOXA4 [5]
  binding signal: 11.8 upbm affinity estimate (log intensity, higher = more binding, comparable within an allelic series)
HOXB6 [9]
  binding signal: 10.3 upbm affinity estimate (log intensity, higher = more binding, comparable within an allelic series)
